For assay [1], the system named is Plasmodium falciparum NF54/iGP1_RE9H ulg8 stage V gametocytes. As to the kind of experiment: gametocyte viability (luciferase signal relative to DMSO control) (% of DMSO control); higher = less gametocytocidal activity, active = 50 or less. The conditions noted are these: exposure time: 72 h. How it is done: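 Synchronous P. falciparum NF54/iGP1_RE9H ulg8 mature stage V gametocytes (day 12) were exposed to Cayman Epigenetics Screening Library compounds at 10 µM or 1 µM for 72 h at 37 °C. Viability was read as RE9H luciferase bioluminescence, normalised to DMSO plate controls (100%); 50 µM methylene blue was the positive control.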

Assay [2] has the same test system. The experiment in a line: gametocyte viability (luciferase signal relative to DMSO control) (% of DMSO control); higher = less gametocytocidal activity, active = 50 or less. The following applies: exposure time: 72 h. In a few lines: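 NF54/iGP1_RE9Hulg8 stage V gametocytes (day 12; ~2.5% gametocytemia, 3% hematocrit) in medium with 0.5% Albumax II were added to 96-well plates of nanolitre-spotted compounds (10 mM DMSO stocks), giving 10 µM or 1 µM, one well each. Plates were incubated 72 h at 37 °C. Then 90 µl was mixed with 10 µl D-luciferin (30 mg/ml) and luminescence was read on an IVIS Lumina II. Viability is relative to the mean of plate DMSO vehicle controls.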
This is another data set of the same source.

Several values for one entry are separate records, joined by “and”; a condition that tells them apart may be missing. Equal values may be shown once. Where a name gives a salt, the structure may show the parent alone. Values without a mark were called inactive.

These results are taken from the supplement of paper PMC12297408.

Turning to `CC[C@@H]1C(=O)N(C)c2cnc(Nc3ccc(C(=O)NC4CCN(C)CC4)cc3OC)nc2N1C1CCCC1`, the gametocyte viability in assay [1] (concentration: 1 µM) is 78.1; in assay [1] (concentration: 10 µM), 16.6 (active); in assay [2] (concentration: 1 µM), 80.6; in assay [2] (concentration: 10 µM), 63.5.
Regarding `OCCn1cc(-c2ccc3c(c2)CC/C3=N\O)c(-c2ccncc2)n1`, the figures for the gametocyte viability in assay [2] (concentration: 1 µM) and in assay [2] (concentration: 10 µM) were 88.7 and 99.6, respectively.
On to `CS(=O)(=O)CCNCc1ccc(-c2ccc3ncnc(Nc4ccc(OCc5cccc(F)c5)c(Cl)c4)c3c2)o1` [Lapatinib Ditosylate (Tykerb)], for which the gametocyte viability in assay [2] (concentration: 1 µM) is 102; in assay [2] (concentration: 10 µM), 98.2.
Take `C[C@@H](N)[C@H]1CC[C@H](C(=O)Nc2ccncc2)CC1`: the gametocyte viability in assay [2] (concentration: 1 µM) is 107 and 110; in assay [2] (concentration: 10 µM) it was 107 and 111.
For `Cc1ccc(S(=O)(=O)/C=C/C#N)cc1`, the gametocyte viability in assay [2] (concentration: 1 µM) was 103; in assay [2] (concentration: 10 µM) it was 3.38 (active).
Turning to `NC1(Cc2ccc(Cl)cc2)CCN(c2ncnc3[nH]ccc23)CC1`, the gametocyte viability in assay [2] (concentration: 1 µM) was 114; in assay [2] (concentration: 10 µM), 78.9.
For `CCOc1ccn(-c2ccc(F)cc2)c(=O)c1C(=O)Nc1ccc(Oc2ccnc(N)c2Cl)c(F)c1` the same measures were 95.8 and 92.2.
Take `CN1CC[C@H](c2c(O)cc(O)c3c(=O)cc(-c4ccccc4Cl)oc23)[C@H](O)C1` [Flavopiridol hydrochloride]: the gametocyte viability in assay [2] (concentration: 1 µM) is 106; in assay [2] (concentration: 10 µM) it was 111.
On to `COc1cc2ncc(-c3ccccc3)nc2cc1OC`, for which the gametocyte viability in assay [2] (concentration: 1 µM) is 99.5; in assay [2] (concentration: 10 µM) it was 91.9.
Take `Cn1cc(-c2ccc3nnc(Sc4ccc5ncccc5c4)n3n2)cn1`: the gametocyte viability is 99.7 in assay [2] (concentration: 1 µM) and 88.7 in assay [2] (concentration: 10 µM).
